Fluorescein autfl – compound autofluorescence in fluorescein spectral region; max fluorescein-equivalent concentration, M; Compound autofluorescence, 480/540 nm, fluorescein-equivalent; active compounds read high; 59,000 tested, 0.91% active; in the data active = max fluorescein-equivalent concentration above about 10 nM; inconclusive = between about 1.1 nM and that limit
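Each compound is tested across a concentration series in 100 mM Tris buffer at pH 8.0. After 15 min at room temperature, plates are imaged with 480 nm excitation and 540 nm emission filters, and intensities are converted to fluorescein-equivalent values.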
A488 fluor – A488 region autofluorescence. compound autofluorescence, A488 spectral region, dye equivalency; Compound Type: qHTS ECL - MLSMR. 59,000 tested, 0.1% active. max dye equivalency, M. AID 591
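Readout is A488 dye-equivalent concentration, calibrated by a per-plate six-point Alexa 488 series. Compounds in 100 mM Tris buffer pH 8.0 were incubated 15 min at room temperature. Plates were imaged using 480 nm excitation/540 nm emission filters.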
TexasRed autofl – compounds fluorescent in Texas Red spectral region; max dye-equivalent concentration, M; Compound fluorescence, Texas Red channel, 547/618 nm; active compounds read high; 59,000 tested, 0.06% active; AID 587; in the data active = max dye-equivalent concentration above about 10 nM; inconclusive = between about 1.1 nM and that limit
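Texas Red-region profiling: compounds in 100 mM Tris pH 8.0 were read at 547/618 nm after 15 min at room temperature. Intensities were normalized against a six-point Texas Red standard series to give dye-equivalent concentration.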
Resorufin autofl – resorufin region autofluorescence; AID 588; Compound fluorescence, resorufin region 547/598 nm, buffer; active compounds read high; max dye-equivalent concentration, M; 59,000 tested, 0.04% active
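Intrinsic fluorescence profiled in the resorufin window (ex 547 nm, em 598 nm) after 15 min at room temperature in pH 8.0 Tris buffer (100 mM); responses normalized against a six-point resorufin standard series as dye-equivalent concentration.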
Rhodamine fluor – compound autofluorescence in rhodamine spectral region; Rhodamine-region fluorescence, 547/598 nm, Tris buffer; active compounds read high; AID 594; 59,000 tested, 0.05% active; max dye-equivalent concentration, M; in the data active = max dye-equivalent concentration above about 11 nM; inconclusive = between about 1.1 nM and that limit
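Steps: pin-transfer compounds into pH 8.0 Tris (100 mM), hold 15 min at room temperature, image with a 547/598 nm filter pair, and convert intensities to rhodamine-equivalent concentration using a six-point on-plate rhodamine series.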
A647 fluor – A647 region autofluorescence | AID 592 | 59,000 tested, under 10 active | Compound fluorescence, A647 channel (570/671 nm), Tris buffer | max dye-equivalent concentration, M;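 also: values scaled relative to a standard on each plate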
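Buffer was dispensed, compounds and Alexa 647 standards were pin-transferred, and plates sat 15 min at room temperature. Intensity at 570/671 nm was then converted to dye-equivalent concentration using the plate's A647 standard curve.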
* = called active by the depositor; i = inactive; u = inconclusive. Only some compounds are listed: those with a hit (about 0.9% of all), similar ones and a draw of the others. Unless noted, no rule for the calls is given here.

SMILES	Fluorescein autfl	A488 fluor	TexasRed autofl	Resorufin autofl	Rhodamine fluor	A647 fluor
CC(C)OC(=O)CC(=O)c1sc2nc3c(cc2c1N)CN(C)CC3	1.89e-07M*	u	i	i	i	2.61e-08
CCN1CCc2c(sc3c2c(NCc2ccco2)nc2nnnn23)C1	1.28e-08M*	i	i	i	i	1e-09
CCOC(=O)c1sc(SCC(=O)Nc2ccc(N(C)C)cc2)nc1N	i	i	i	i	i	1.55e-08
O=C1NC(=O)C(c2ccccc2)(c2ccccc2)N1	u	i	i	i	i	1e-09
COc1cc(C(=O)O)c([N+](=O)[O-])c(OC)c1OC	i	i	i	i	i	1e-09
CC(C)OCCCn1c(=NC(=O)c2ccncc2)c(C#N)cc2c(=O)n3ccccc3nc21	1.89e-08M*	i	i	i	i	1e-09
O=C(O)CCCNc1cc(N2CCC3(CC2)OCCO3)c2noc3c2c1C(=O)c1ccccc1-3	1.27e-08M*	i	1.05e-08M*	u	u	3.54e-08
CC(=O)N1CC=C2C(C#N)=C(N)C(C#N)(C#N)C(C)C2C1 (stereo not given)	u	i	i	i	i	1e-09
COc1ccccc1CN1CC[C@@]2(CCCN(C(=O)c3ccncc3)C2)C1	i	i	i	i	i	3.9e-09
O=C(O)c1ccc2c(c1)NC(=O)C(N1CCCC1)S2 (stereo not given)	1.12e-08M*	i	i	i	i	4.14e-08
COc1ccc(NC(=O)N2CCC3(CC2)CCN(C(=O)c2cccn2C)CC3)cc1	i	i	i	i	i	1e-09
CCOC(=O)SC1=N/C(=C\c2ccc(N(C)C)cc2)C(=O)S1	1.01e-08M*	i	i	i	i	1e-09
CCOC(=O)c1cnc(-n2nc(C)cc2C)nc1N(CC)CC	1.14e-08M*	i	i	i	i	4.44e-08

Source: PubChem
